Read-out in experiment [1]: Protein phosphatase 2A (PPP2R4), PTPA (gene 5524)
In words: LTEA_HepaRG_PPP2R4: Life Technologies and Expression Analysis (LTEA) Assay for Protein phosphatase 2A (PPP2R4) using HepaRG (AID 2283522). Conditions: mRNA level, 48 h; actives raise or lower the signal. An outline of the steps: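 HepaRG, 48 h exposure, 8-pt half-log series from 100 uM, 0.5% DMSO vehicle, duplicates. Readout: PPP2R4 mRNA, Fluidigm qRT-PCR, housekeeping-normalized. Bidirectional curve fit vs DMSO baseline.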

Read-out in experiment [2]: Phosphatase and tensin (PTEN), PTEN (gene 5728)
In words: LTEA_HepaRG_PTEN: Life Technologies and Expression Analysis (LTEA) Assay for Phosphatase and tensin (PTEN) using HepaRG (AID 2283523). The following applies: mRNA level, 48 h; actives raise or lower the signal. An outline of the steps:
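Expression of PTEN is quantified in the human liver line HepaRG following two days of dosing (top concentration 100 uM, half-log dilutions, 0.5% DMSO). Values derive from bidirectional curve fitting relative to DMSO controls.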

Read-out in experiment [3]: solute carrier (SLC22A1), SLC22A1 (gene 6580)
In words: LTEA_HepaRG_SLC22A1: Life Technologies and Expression Analysis (LTEA) Assay for solute carrier (SLC22A1) using HepaRG (AID 2283524).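 On AC50: differentiated human HepaRG liver cells in serum-free induction medium.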 The following applies: mRNA level, 48 h; actives raise or lower the signal. An outline of the steps:
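Transcript induction or suppression of SLC22A1 in human HepaRG cultures is scored after 48 h chemical treatment, with DMSO (0.5%) as baseline for bidirectional fitting. Concentrations span eight half-log points topping at 100 uM.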

Read-out in experiment [4]: Pyruvate Dehydrogenase Kinase 4 (PDK4), PDK4 (gene 5166)
In words: LTEA_HepaRG_PDK4: Life Technologies and Expression Analysis (LTEA) Assay for Pyruvate Dehydrogenase Kinase 4 (PDK4) using HepaRG (AID 2283525). Conditions: mRNA level, 48 h; actives raise or lower the signal. An outline of the steps:
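Eight-point, half-log concentration series (max 100 uM, 0.5% DMSO) applied to differentiated HepaRG cells for 48 h in duplicate. Endpoint: PDK4 mRNA induction or repression by qRT-PCR against DMSO baseline.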

Read-out in experiment [5]: NAD(P)H dehydrogenase [quinone] 1 (NQO1), NQO1 (gene 1728)
In words: LTEA_HepaRG_NQO1: Life Technologies and Expression Analysis (LTEA) Assay for NAD(P)H dehydrogenase [quinone] 1 (NQO1) using HepaRG (AID 2283526). The following applies: mRNA level, 48 h; actives raise or lower the signal. The method, boiled down:
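qRT-PCR read-out (Fluidigm TaqMan), normalized to three housekeeping genes, after 48 h chemical exposure of HepaRG cells. Concentrations: eight points, top 100 uM, half-log steps, 0.5% DMSO vehicle. Gain or loss of signal fitted relative to DMSO.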

Read-out in experiment [6]: Nuclear factor erythroid 2-related factor 2 (Homo sapiens) (UniProt Q16236)
As to the kind of experiment: LTEA_HepaRG_NFE2L2: Life Technologies and Expression Analysis (LTEA) Assay for Nuclear factor erythroid 2-related factor 2 (NFE2L2) Transcription Factor using HepaRG (AID 2283527).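 On outcome: TaqMan qRT-PCR transcript level normalised to ACTB GAPDH and POLR2A housekeeping genes.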 Conditions: mRNA level, 48 h; actives raise or lower the signal. The method, boiled down:
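Human liver HepaRG line treated in duplicate for 48 h with an eight-point series topping at 100 uM. Gene expression of NFE2L2 by qRT-PCR, bidirectionally fitted against the vehicle control.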

Read-out in experiment [7]: succinate dehydrogenase complex iron sulfur subunit B (SDHB), SDHB (gene 6390)
As to the kind of experiment: LTEA_HepaRG_SDHB: Life Technologies and Expression Analysis (LTEA) Assay for succinate dehydrogenase complex iron sulfur subunit B (SDHB) using HepaRG (AID 2283528). Conditions: mRNA level, 48 h; actives raise or lower the signal. The method, boiled down: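 HepaRG, 48 h exposure, 8-pt half-log series from 100 uM in 0.5% DMSO, duplicates. Readout: SDHB mRNA by Fluidigm qRT-PCR vs housekeeping genes; bidirectional fit relative to DMSO.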

Read-out in experiment [8]: Signal transducer and activator of transcription 3 (Homo sapiens) (UniProt P40763)
As to the kind of experiment: LTEA_HepaRG_STAT3: Life Technologies and Expression Analysis (LTEA) Assay for Signal transducer and activator of transcription (STAT3) using HepaRG (AID 2283529). Conditions: mRNA level, 48 h; actives raise or lower the signal. An outline of the steps:
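In this transcriptional endpoint, HepaRG cultures receive test chemicals at up to 100 uM for 48 h, tested in duplicate. STAT3 mRNA is normalized to ACTB, GAPDH and POLR2A.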

Read-out in experiment [9]: solute carrier (SLCO1B1), SLCO1B1 (gene 10599)
In words: LTEA_HepaRG_SLCO1B1: Life Technologies and Expression Analysis (LTEA) Assay for solute carrier (SLCO1B1) using HepaRG (AID 2283530). Conditions: mRNA level, 48 h; actives raise or lower the signal. The method, boiled down:
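SLCO1B1 transcript levels were quantified by TaqMan qRT-PCR using three housekeeping genes for normalization. This followed 48 h chemical exposure (100 uM top, half-log, 8 points, 0.5% DMSO) of HepaRG liver cells, with gain or loss fitted relative to DMSO.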

Read-out in experiment [10]: sulfotransferase 2A1 (SULT2A1), SULT2A1 (gene 6822)
As to the kind of experiment: LTEA_HepaRG_SULT2A1: Life Technologies and Expression Analysis (LTEA) Assay for sulfotransferase 2A1 (SULT2A1) using HepaRG (AID 2283531). The following applies: mRNA level, 48 h; actives raise or lower the signal. An outline of the steps:
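Expression change of SULT2A1, by qRT-PCR with three housekeeping-gene normalization, was scored bidirectionally versus DMSO. Cells: differentiated HepaRG, dosed in duplicate for 48 h across 8 points, highest 100 µM, half-log dilution, 0.5% DMSO.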

Read-out in experiment [11]: Transforming Growth Factor (TGFA), TGFA (gene 7039)
As to the kind of experiment: LTEA_HepaRG_TGFA: Life Technologies and Expression Analysis (LTEA) Assay for Transforming Growth Factor (TGFA) using HepaRG (AID 2283532). Conditions: mRNA level, 48 h; actives raise or lower the signal. The method, boiled down: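 Gene expression of TGFA was quantified by qRT-PCR after human HepaRG cells were treated for 48 h with test chemicals (eight concentrations, highest 100 uM, 0.5% DMSO). Activity in either direction was fitted relative to DMSO.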

Read-out in experiment [12]: Transforming Growth Factor (TGFB1), TGFB1 (gene 7040)
As to the kind of experiment: LTEA_HepaRG_TGFB1: Life Technologies and Expression Analysis (LTEA) Assay for Transforming Growth Factor (TGFB1) Transporter using HepaRG (AID 2283533). The following applies: mRNA level, 48 h; actives raise or lower the signal. The method, boiled down:
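TGFB1 transcript measured by qRT-PCR with normalisation to three housekeeping genes (ACTB, GAPDH, POLR2A); human HepaRG line treated in duplicate for 48 hr with an 8-point series topping at 100 uM, 0.5% DMSO vehicle, bidirectionally fitted.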

Read-out in another experiment: TIMP1, TIMP1 (gene 7076)
In words: LTEA_HepaRG_TIMP1: Life Technologies and Expression Analysis (LTEA) Assay for TIMP1 using HepaRG (AID 2283534). Conditions: mRNA level, 48 h; actives raise or lower the signal. The method, boiled down: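 Bidirectional change in TIMP1 transcript versus 0.5% DMSO, measured by TaqMan qRT-PCR with three housekeeping genes for normalization. HepaRG human liver cells dosed 48 h in duplicate, top concentration 100 uM with half-log dilutions.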

Read-out in experiment [13]: Tumor necrosis factor receptor 1 (TNFRSF1A), TNFRSF1A (gene 7132)
In words: LTEA_HepaRG_TNFRSF1A: Life Technologies and Expression Analysis (LTEA) Assay for Tumor necrosis factor receptor 1 (TNFRSF1A) using HepaRG (AID 2283535). The following applies: mRNA level, 48 h; actives raise or lower the signal. The method, boiled down:
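mRNA measured by qRT-PCR (TaqMan, Fluidigm arrays) against ACTB/GAPDH/POLR2A housekeepers after 48 h chemical exposure of HepaRG cells. Top concentration 100 uM, half-log 8-point series, duplicates; vehicle 0.5% DMSO, both fit directions.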

Read-out in experiment [14]: Thyroid Hormone Responsive (THRSP), THRSP (gene 7069)
In words: LTEA_HepaRG_THRSP: Life Technologies and Expression Analysis (LTEA) Assay for Thyroid Hormone Responsive (THRSP) using HepaRG (AID 2283536). The following applies: mRNA level, 48 h; actives raise or lower the signal. An outline of the steps: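 Cell model: human HepaRG, approx. 100,000 cells/well, 0.5% DMSO vehicle. Exposure lasts 48 h; phenobarbital 1 mM serves as induction positive control. Gene expression is measured by qRT-PCR against three endogenous control genes.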

Read-out in experiment [15]: UDP glucuronosyltransferase (UGT1A1), UGT1A1 (gene 54658)
As to the kind of experiment: LTEA_HepaRG_UGT1A1: Life Technologies and Expression Analysis (LTEA) Assay for UDP glucuronosyltransferase (UGT1A1) using HepaRG (AID 2283538). The following applies: mRNA level, 48 h; actives raise or lower the signal. An outline of the steps: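 HepaRG, 48 h chemical exposure (top 100 uM, half-log 8-pt, 0.5% DMSO vehicle), duplicate wells; qRT-PCR (TaqMan, Fluidigm array) for UGT1A1 mRNA, housekeeping-normalized; bidirectional curve fit vs DMSO baseline.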

Read-out in experiment [16]: UDP glucuronosyltransferase (UGT1A6), UGT1A6 (gene 54578)
In words: LTEA_HepaRG_UGT1A6: Life Technologies and Expression Analysis (LTEA) Assay for UDP glucuronosyltransferase (UGT1A6) using HepaRG (AID 2283539). The following applies: mRNA level, 48 h; actives raise or lower the signal. The method, boiled down:
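Expression was quantified by TaqMan qRT-PCR on Fluidigm arrays with ACTB/GAPDH/POLR2A normalization and bidirectional fitting against 0.5% DMSO. HepaRG cells (~100,000/well) were treated in duplicate for 48 h at eight half-log concentrations up to 100 uM in serum-free induction medium.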

Read-out in experiment [17]: X-box binding protein 1 (XBP1), XBP1 (gene 7494)
As to the kind of experiment: LTEA_HepaRG_XBP1: Life Technologies and Expression Analysis (LTEA) Assay for X-box binding protein 1 (XBP1) using HepaRG (AID 2283540). The following applies: mRNA level, 48 h; actives raise or lower the signal. The method, boiled down:
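XBP1 transcript by qRT-PCR (housekeeping-normalized: ACTB, GAPDH, POLR2A) after 48 h chemical treatment of HepaRG cells, 8-point half-log series topping at 100 uM, vehicle 0.5% DMSO. Gain and loss of signal fitted relative to DMSO.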

Experiment [18] in a line: LTEA_HepaRG_LDH_cytotoxicity: Cytotoxicity Assessment in the Life Technologies and Expression Analysis (LTEA) Assay (AID 2283563; active means hit-call score of the fitted dose curve at least 0.9, where 1 is the maximum). The method, boiled down:
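LDH release into culture medium read after 48 h chemical treatment of HepaRG cells. Duplicate wells, eight-point half-log series topping at 100 uM, 0.5% DMSO vehicle and baseline.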

Calls of active or inactive are those of the source. How the source made its calls, unless noted: active means hit-call score of the fitted dose curve at least 0.9, where 1 is the maximum; inactive means score below 0.9.

By AC50 is commonly meant the concentration giving half of the maximal activity seen.

Chain of Nuclear factor erythroid 2-related factor 2 (Homo sapiens) (Q16236 whole entry, looked up): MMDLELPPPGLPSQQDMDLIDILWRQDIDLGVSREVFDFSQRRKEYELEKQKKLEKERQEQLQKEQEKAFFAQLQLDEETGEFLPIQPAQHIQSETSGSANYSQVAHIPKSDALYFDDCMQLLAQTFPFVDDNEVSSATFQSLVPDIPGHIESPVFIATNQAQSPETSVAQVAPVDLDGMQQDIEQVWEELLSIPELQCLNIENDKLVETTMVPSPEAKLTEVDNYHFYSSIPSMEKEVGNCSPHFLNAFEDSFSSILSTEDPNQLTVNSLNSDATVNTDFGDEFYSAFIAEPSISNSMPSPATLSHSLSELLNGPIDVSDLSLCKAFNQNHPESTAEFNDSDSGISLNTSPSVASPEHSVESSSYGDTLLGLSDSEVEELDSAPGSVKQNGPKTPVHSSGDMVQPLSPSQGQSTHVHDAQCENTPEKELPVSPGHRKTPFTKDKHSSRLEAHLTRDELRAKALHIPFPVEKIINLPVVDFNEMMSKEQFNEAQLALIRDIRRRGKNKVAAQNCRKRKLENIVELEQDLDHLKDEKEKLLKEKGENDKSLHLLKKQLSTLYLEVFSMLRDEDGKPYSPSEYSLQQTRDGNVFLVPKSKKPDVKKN
Chain of Signal transducer and activator of transcription 3 (Homo sapiens) (P40763 whole entry, looked up): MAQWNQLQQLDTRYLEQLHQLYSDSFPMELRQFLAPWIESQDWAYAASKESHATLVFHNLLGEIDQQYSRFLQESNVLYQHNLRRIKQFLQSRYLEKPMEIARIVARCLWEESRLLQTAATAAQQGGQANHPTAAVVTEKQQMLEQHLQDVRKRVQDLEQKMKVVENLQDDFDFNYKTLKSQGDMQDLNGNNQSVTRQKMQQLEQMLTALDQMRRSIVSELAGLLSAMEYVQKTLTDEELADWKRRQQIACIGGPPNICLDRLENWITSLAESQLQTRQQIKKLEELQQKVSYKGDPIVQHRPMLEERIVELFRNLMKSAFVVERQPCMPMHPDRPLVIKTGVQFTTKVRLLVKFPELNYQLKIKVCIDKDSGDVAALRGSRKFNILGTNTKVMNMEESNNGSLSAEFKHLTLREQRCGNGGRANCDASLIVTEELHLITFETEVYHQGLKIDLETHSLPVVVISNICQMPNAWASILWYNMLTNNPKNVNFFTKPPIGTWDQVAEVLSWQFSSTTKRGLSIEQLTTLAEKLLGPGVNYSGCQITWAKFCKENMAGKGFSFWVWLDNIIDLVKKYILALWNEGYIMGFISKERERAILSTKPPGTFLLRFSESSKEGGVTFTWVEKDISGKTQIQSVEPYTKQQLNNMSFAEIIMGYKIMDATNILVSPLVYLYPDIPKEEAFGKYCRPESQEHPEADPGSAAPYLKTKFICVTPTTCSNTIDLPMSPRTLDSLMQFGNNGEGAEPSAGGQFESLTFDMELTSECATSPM

On to `CCC(=O)Nc1ccc(Cl)c(Cl)c1`, for which the outcome in experiment [1], in experiment [2], in experiment [4], in experiment [5], in experiment [7] and in experiment [8] was inactive. The outcome is “inactive” in experiment [9]; “inactive” in experiment [10]; “inactive” in [11]; “inactive” in [12]; “inactive” in the experiment with TIMP1, TIMP1 (gene 7076); “inactive” in [13]. Besides, the outcome in experiment [14], in [16], in [17] and in [18] was inactive. For the same molecule, the AC50 is 50 µM (active) in experiment [3], 32.2 µM (active) in experiment [6] and 26.7 µM (active) in experiment [15].
For the molecule `CCCSP(=O)(OCC)Oc1ccc(Br)cc1Cl` (configuration not stated), the outcome in [1], in experiment [2], in experiment [3], in [4], in [5] and in experiment [6] was inactive. Besides, the molecule was classed as inactive in experiment [7], in experiment [8], in experiment [9], in [10], in [11] and in experiment [12]. In addition, the outcome in the experiment with TIMP1, TIMP1 (gene 7076) is “inactive”; in [13], “inactive”; in [14], “inactive”; in experiment [16], “inactive”; in experiment [17], “inactive”; in [18], “inactive”. Moreover, in [15], the AC50 is 15.1 µM (active).
As for `CCOP(=S)(OCC)Oc1ccc2c(C)c(Cl)c(=O)oc2c1`, the molecule was called inactive in experiment [1], in experiment [2], in [5], in [7], in [8] and in experiment [9]. Further, the outcome is “inactive” in experiment [10]; “inactive” in experiment [11]; “inactive” in [12]; “inactive” with TIMP1, TIMP1 (gene 7076); “inactive” in experiment [13]; “inactive” in experiment [16]. Further, the molecule was classed as inactive in [17] and in experiment [18]. The AC50 in experiment [3] is 70 µM (active); in experiment [4], 0.837 µM (active); in experiment [6], 22.2 µM (active); in experiment [14], 14.8 µM (active); in experiment [15], 3.4 µM (active).

Values taken from PubChem BioAssay (EPA / NIEHS).
